# Shown are actives, neighbours in structure and some others; about 9.2% of the full set was active somewhere.
# NPC1 prom act: NPC1 promoter activation; Huh7 NPC1 promoter luciferase reporter, 24 h; Potency, µM (series often up to 9.22 µM), without a hit: at the top dose activation, actives largely listed as activators; actives 2.4% (n = 320,000); AID 485313; further: % of control where 0% means no effect; nearly all actives have a fitted effect of over 60% in size
#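 Huh7 cells stably carrying NPC1 promoter–luciferase, plated in Opti-MEM with 10% FBS for 2 h, were exposed to compound in DMSO for 24 h at 37 °C; luciferase reagent was added for 10 min and luminescence read.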
# SMN2 splice enh: increases expression of the SMN2 splice variant; HEK293 SMN2-luciferase splicing reporter, luminescence, 30-36 h; actives 2.8% (n = 210,000); Potency, µM (highest dose often 46.1 µM), without a hit: top-dose activity change, positive = activation, hits mostly activators; further: % of control where 0% means no effect; nearly all actives have a fitted effect of over 55% in size
#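 HEK293 cells carry an SMN2 minigene-luciferase reporter in which exon 7 inclusion puts luciferase in frame. Cells were seeded at 2000 cells/well, attached for 10-12 hours, then exposed to compounds for 30-36 hours at 37C before ONE-Glo luminescence.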
# ELG1 genotox: genotoxicity induction in ELG1-luciferase HEK293T cells; HEK293T ELG1-luciferase reporter, luminescence, 16 h; Potency, µM (highest dose often 46 µM), for inactives: at the highest dose activity change, positive = activation, most hits filed as activators; actives 1.3% (n = 330,000); AID 504466; further: % of control where 0% means no effect; nearly all actives have a fitted effect of over 60% in size
#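 Reporter readout depends on ELG1 protein level, which increases with genetic stress. After 16 hr compound exposure at 37 °C, luciferase activity was quantified using ONE-Glo.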
# Rab9 promoter act: activators of Rab9 promoter; Huh7 Rab9 promoter-luciferase reporter, luminescence, 24 h; Potency, µM (highest dose often 9.22 µM), inactives show top-dose activation, negative = inhibition, usual class: activators; actives 2.8% (n = 320,000); further: % of control where 0% means no effect; nearly all actives have a fitted effect of over 60% in size
#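 Stable Rab9-luc Huh7, 1500 cells/well, 2 h settle; cmpd in DMSO, 24 h, 37 °C/5% CO2; luciferase reagent 10 min RT; luminescence.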
# ELG1 DNA repair: inhibitors of ELG1-dependent DNA repair in HEK293T cells. HEK293T ELG1-luciferase reporter, luminescence, 16 h; DNA damage induced by 5-fluorouridine. actives 2.3% (n = 330,000). Potency, µM (doses to about 46.1 µM), for the others: top-dose activity change, negative = inhibition, actives largely listed as inhibitors; further: on the % scale 0 is the no-effect control and ±100 the full control effect; nearly all actives have a fitted effect of over 55% in size
#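 5-Fluorouridine DNA damage + compound/DMSO, 2,000 cells/well, 16 h, 37 °C/5% CO2. ONE-Glo, 30 min RT, luminescence. Readout = decrease in reporter signal.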
# FLuc counter: inhibits or activates purified firefly luciferase, miR-21 counter-screen. purified FLuc, Km substrates, luminescence inhibition. Potency, µM (highest dose often 57.5 µM), without a hit: at the highest dose activity change, negative = inhibition, actives largely listed as inhibitors. actives 6.9% (n = 360,000). AID 588342;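 further: plate controls were vehicle for no effect and reference inhibitor for full effect; nearly all actives have a fitted effect of over 55% in size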
# Target sequence (P08659 whole entry, looked up): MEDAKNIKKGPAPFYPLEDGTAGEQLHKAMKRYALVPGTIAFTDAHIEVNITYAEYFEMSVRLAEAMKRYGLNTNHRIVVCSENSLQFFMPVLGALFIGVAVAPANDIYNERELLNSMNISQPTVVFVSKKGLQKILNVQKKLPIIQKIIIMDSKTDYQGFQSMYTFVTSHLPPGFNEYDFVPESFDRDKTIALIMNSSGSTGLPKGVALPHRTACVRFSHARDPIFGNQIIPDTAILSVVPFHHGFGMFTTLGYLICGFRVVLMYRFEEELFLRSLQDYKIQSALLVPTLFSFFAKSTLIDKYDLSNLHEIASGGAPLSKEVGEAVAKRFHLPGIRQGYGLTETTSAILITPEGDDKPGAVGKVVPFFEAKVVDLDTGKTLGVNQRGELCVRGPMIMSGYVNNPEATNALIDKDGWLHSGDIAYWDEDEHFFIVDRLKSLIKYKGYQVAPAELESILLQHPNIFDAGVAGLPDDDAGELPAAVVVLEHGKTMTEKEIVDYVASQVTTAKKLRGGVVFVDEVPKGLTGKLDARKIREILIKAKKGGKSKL
#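 Purified P. pyralis luciferase, 10 nM final, with Km-level 10 uM D-luciferin and 10 uM ATP in 50 mM Tris acetate pH 7.5, 10 mM Mg acetate, 0.01% Tween-20, 0.05% BSA; 6-point qHTS titration about 60 µM downward; luminescence read.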
# An asterisk follows results filed as active; ? = inconclusive; nt = not tested or not shown; [ ] = dose if it differs, or a comment. The call rests on the fitted dose curve; in most records, active means well fitted curve in the direction sought with a large enough effect; inconclusive means small, poorly fitted or top-dose-only effect, or another doubt; inactive means no such curve, though single readings can be large; an effect the other way counts as inactive or inconclusive. Potency means the concentration at half of the fitted maximal effect.
SMILES,NPC1 prom act,SMN2 splice enh,ELG1 genotox,Rab9 promoter act,ELG1 DNA repair,FLuc counter
c1ccc(-n2nnnc2SCc2cn3ccccc3n2)cc1,7%,9%,-4%,8%,4%,-3%
Cc1ccc(NC(=O)C2CCCN(c3ncnc4c3nc3n4CCCCC3)C2)nc1 (centres undefined),0%,nt,-8%,-5%,3.3µM*,0%
COc1ccc(NCc2nnc(SCC(=O)Nc3cc(C(F)(F)F)ccc3Cl)o2)cc1,-2%,6%,-1%,-3%,0%,17µM*
CCOc1cccc(C(=O)NC(=S)Nc2cccnc2)c1,18%,17%,8%,22%,?,?
COc1ccc(C)cc1-n1nnnc1SCc1cc(=O)n2cc(C)ccc2n1,-11%,-55%,-8%,-26%,18µM*,1%
Cn1cc(Cl)c(C(=O)OCC(=O)Nc2nc(-c3ccc(Br)cc3)cs2)n1,14%,16µM*,-1%,17%,?,?
NC(=O)CC1C(=O)N(c2ccc(F)cc2)C(=O)N1NC(=O)CCc1ccccc1 (centres undefined),2%,-8%,0%,-6%,8%,-2%
CC(OC(=O)c1cccc(-n2cnnn2)c1)C(=O)c1ccccc1 (centres undefined),-2%,nt,?,17%,?,3%
CC1O[C@@H](OC2C(O)C(O)C(CO)O[C@H]2OC2C[C@]3(C)C(CC(O)C4[C@@H]([C@]5(C)CC[C@@H](C(C)(C)O)O5)CC[C@]43C)[C@@]3(C)CCC(O)C(C)(C)C23)C(O)C(O)C1O (some centres undefined),nt,nt,0%,nt,9%,nt
COc1ccccc1N/C=C(\C#N)c1nc2ccccc2[nH]1,-16%,nt,9%,-28%,?,3.4µM*
C(=N\N1CCN(Cc2cccc3ccccc23)CC1)/c1ccco1,2%,17%,3%,5%,12%,?
CC(C)c1ccccc1NC(=O)COC(=O)c1c2c(nc3ccccc13)CCN(Cc1ccccc1)C2,-2%,-31%,-19%,-3%,12µM*,-12%
N#CCC(=O)Nc1ccc(C(=O)OCC(=O)Nc2cccc(C(F)(F)F)c2)cc1,-2%,0%,8%,1%,11%,-1%
CCC(=O)Nc1cccc(-c2nnc(-c3cccc(NC(=O)CC)c3)o2)c1,1%,-19%,-6%,-3%,?,?
Nc1n[nH]c(-c2ccc(F)cc2)n1,-3%,14%,5%,-4%,26%,6%
Clc1ccccc1-c1nc2ccccc2[nH]1,2.8µM*,nt,?,2µM*,?,8.5µM*
Cc1cc(C)c(S(=O)(=O)/N=C2/C=C(SCC(=O)O)C(=O)c3ccccc32)cc1C,4%,-79%,-7%,-1%,?,21µM*
CCOc1ccc(-c2ccc(NS(=O)(=O)c3cc(C)ccc3OC)cc2)nn1,nt,nt,nt,nt,nt,0%
CCCNC(=O)c1cc(-c2ccc3c(c2)OCO3)on1,0.63µM*,nt,?,0.56µM*,?,3.8µM*
COc1cc(OC)c(C2C=C(c3ccc(C)cc3)Nc3c(C(=O)Nc4ccccc4)cnn32)cc1OC (centres undefined),nt,nt,nt,nt,nt,-15%
COc1ccc(C(=O)Nc2nc(CC(=O)NCCc3ccccc3OC)cs2)cc1,-6%,nt,-6%,5%,?,2.7µM*
COc1cccc(NC(=O)COC(=O)c2ccccc2SCC(=O)N2CCCC2)c1,8%,nt,-1%,-1%,-15%,?
S=c1[nH]cnc2sc(-c3ccccc3)cc12,17%,nt,0%,?,?,11µM*
O=C(Nc1ccc(Cl)cc1)c1ccc2nsnc2c1,2.5µM*,11µM*,16%,4µM*,?,?
O=C(Nc1ccc(N2CCCC2=O)cc1)c1cccc(F)c1,1.6µM*,7.1µM*,2.9µM*,3.2µM*,?,5.4µM*
SMILES,NPC1 prom act,SMN2 splice enh,ELG1 genotox,Rab9 promoter act,ELG1 DNA repair,FLuc counter
Cc1csc(NC(=O)NCC2CCCC(CNC(=O)Nc3nc(C)cs3)C2)n1 (centres undefined),3.5µM*,nt,-1%,20%,?,?
CC(=O)c1ccc(OCc2cc(C(=O)N3CCN(c4ccccc4)CC3C)no2)cc1 (centres undefined),1.6µM*,nt,?,1.3µM*,?,8.5µM*
O=C(/C=C/c1ccco1)NCc1ccccn1,0%,10%,5%,11%,?,-10%
O=C(OCC(=O)N1CCc2ccccc21)c1c2c(nc3ccccc13)CCCCC2,3%,3%,-11%,2%,23µM*,4.3µM*
Cc1cccc2cc3c(N)c(C(=O)N4CCOCC4)sc3nc12,?,11µM*,?,0.56µM*,?,3.8µM*
C/C(=N\NC(=O)c1ccccc1)c1ccccc1F,1.4µM*,5.6µM*,5.8µM*,0.56µM*,?,12µM*
CC(=O)Nc1ccc(C2=NNC(=NCC3CCCO3)SC2)cc1 (centres undefined),11%,nt,2%,16%,?,-19%
COc1ccc(-c2[nH]c(-c3cc(OC)c4c(c3)OCO4)nc2-c2ccccc2)cc1,-1%,-9%,-7%,0%,21µM*,-5%
O=C(Nc1nnc(-c2ccc(F)cc2)o1)c1ccc(S(=O)(=O)N2CCOCC2)cc1,-32%,nt,-18%,-34%,7.3µM*,1%
CCc1cccc(C)c1NC(=O)c1cc2ccccc2o1,nt,-29%,nt,nt,nt,-5%
O=C(CSCc1c(Cl)cccc1Cl)Nc1ccc2c(c1)OCCO2,13%,18%,12%,8%,-2%,17µM*
COc1cccc(NC(=O)Nc2ccc3c(c2)OCO3)c1,2µM*,nt,?,1.4µM*,?,7.6µM*
Cc1ccc(CNC(=O)c2ccc3c(c2)c(C)c(C)n3Cc2ccc(Cl)cc2)o1,nt,nt,nt,nt,nt,-11%
NC(=S)SCCC(=O)O,nt,-15%[9.22 µM],nt,nt,nt,nt
CCOC(=O)c1c(C)[nH]c(C)c1C(=O)COc1ncnc2cc([N+](=O)[O-])ccc12,-13%,-22%,-9%,-8%,?,4%
COC(=O)COc1ccc2c(c1)O/C(=C\c1ccco1)C2=O,1%,nt,0%,13%,8%,3.4µM*
CCOc1ccc(/C=C2/Sc3ccc(C(=O)N4CCN(C(=O)c5ccco5)CC4)cc3N(C)C2=O)cc1OC,-19%,-72%,-14%,-8%,21µM*,-12%
Cc1cc(NC(=O)c2ccc(Cl)cc2)c(C)cc1O,2%,nt,14%,21%,?,24µM*
Oc1oc(C=Nc2ccc(F)cc2F)c2ccccc12,-1%,25%,0%,1%,14%,5%
Cc1ccc(NC(=O)C2COc3ccccc3O2)cc1C (centres undefined),2.5µM*,nt,?,?,?,19µM*
CC(=O)N(C)C1=C(O)c2ccccc2C(=O)C1=O,-3%,0%,2%,1%,-1%,2%
O=C(N/N=C\c1c[nH]c2ccccc12)c1ccc(O)cc1,22%,nt,12%,17%,19%,15µM*
CCCC(=O)N1c2nc(-c3ccco3)nn2C2(CCCCC2)[C@@H]2CCCC[C@@H]21,nt,nt,nt,nt,nt,-9%
